# Assay outcomes deposited in PubChem BioAssay by several laboratories.
# Anthrax LF inh2 = inhibitors of Bacillus anthracis lethal factor protease. multiplex microsphere protease cleavage assay, LF. P15917. hit rate 0.12% among 360,000. inhibition, % at 10 µM; further: plate controls were buffer without enzyme for full effect and enzyme alone for no effect
# BoNT-A LC inh2 = inhibitors of Botulinum neurotoxin A light chain protease. inhibition, % at 10 µM. hit rate 0.17% among 360,000. multiplex microsphere protease substrate cleavage, flow cytometry; further: plate controls were buffer without enzyme for full effect and enzyme alone for no effect
# BoNT-F LC inh = inhibitors of Botulinum neurotoxin F light chain protease; Multiplex microsphere protease cleavage assay, flow cytometry; inhibition, % at 10 µM; hit rate 0.22% among 360,000; AID 588497; in the data active means inhibition above about 35%, passing the limit was not always enough; inconclusive means no clear call, values can overlap the other calls; further: plate controls were buffer without enzyme for full effect and enzyme alone for no effect
# VHR inh abs = blocks human VHR1 dual specificity phosphatase; P51452; recombinant VHR phosphatase, pNPP absorbance; hit rate 0.52% among 290,000; AID 1654; inhibition, % at 13.3 µM; in the data active means inhibition above about 50%
# Target sequence (P51452 whole entry, looked up): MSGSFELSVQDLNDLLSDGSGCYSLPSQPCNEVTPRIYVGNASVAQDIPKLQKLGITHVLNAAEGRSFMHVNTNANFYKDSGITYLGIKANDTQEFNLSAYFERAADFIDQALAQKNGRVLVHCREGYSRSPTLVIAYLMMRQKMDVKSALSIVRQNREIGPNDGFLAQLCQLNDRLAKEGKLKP
# MazEF act = increases E. coli MazEF RNase cleavage of RNA; P0AE70; FAM/BHQ RNA-DNA oligo cleavage fluorescence, 5 h; activation, % at 20 µM; hit rate 0.32% among 350,000; AID 504720; in the data active means activation above about 50%
# Target sequence (P0AE70 whole entry, looked up): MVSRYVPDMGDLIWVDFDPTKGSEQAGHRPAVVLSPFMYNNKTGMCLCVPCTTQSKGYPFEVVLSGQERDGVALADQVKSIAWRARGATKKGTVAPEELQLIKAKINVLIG
# Autofluor counter = counter-screen for toxin protease inhibitors: compound fluorescence; compound autofluorescence counterscreen, microsphere flow cytometry; active compounds read high; hit rate 3.1% among 360,000; fluorescence intensity (test concentration not listed); AID 624483; in the data active means fluorescence intensity above about 16000; inconclusive means no clear call, values can overlap the other calls
# An asterisk follows results filed as active; ? = inconclusive; nt = not tested or not shown. The list is not random: actives were taken first. Their share in the collection is about 4%. Unless noted, no stated cut-off is given here; in the data, active means inhibition above about 30%; inconclusive means no clear call, values can overlap the other calls; inactive means below that.
SMILES,Anthrax LF inh2,BoNT-A LC inh2,BoNT-F LC inh,VHR inh abs,MazEF act,Autofluor counter
Cc1ccccc1CNC(=O)C1CCCN(c2nnc(C)c3c(C)n(-c4ccccc4)nc23)C1 (stereo not drawn),-1.8,-4.0,3.7,20.6,11.9,10752
COc1ccc(S(=O)(=O)Nc2cccc(/C=C/C(=O)O)c2)cc1,-0.2,0.1,-2.6,7.4,6.2,2624
Cc1ccc(CN2C(=O)CCC2C(=O)NC2CC2)cc1 (stereo not drawn),nt,nt,nt,-4.3,-6.0,nt
CCN(CC)S(=O)(=O)c1ccc2oc(C(=O)NCCN3CCOCC3)c(C)c2c1,-2.2,-1.1,-1.2,-6.8,3.6,5315
O=C(Nc1nc(-c2cccnc2)cs1)c1cccc([N+](=O)[O-])c1,-0.8,-1.0,-1.9,-2.0,12.8,4501
COc1cc2c(cc1OC)C1=CC(=O)C(=O)N1C(C)(C)C2,0.9,1.3,-0.7,29.6,54.9*,3365
O=C(O)CCCNC(=O)CCn1nnc2ccccc2c1=O,-2.1,-0.8,-3.6,13.6,7.0,4894
COc1cc(Cl)ccc1OCc1cc(C(=O)N2C[C@@H]3CCC[C@H]2C3)no1,5.4,2.8,0.6,2.5,1.4,5944
CCOC(=O)N1CCN(C(=O)C2CC(c3ccccc3OC)=NO2)CC1 (stereo not drawn),-13.9,8.0,8.7,20.8,0.5,20183*
Cc1sc(NC(=O)c2oc3ccccc3c2C)c(C#N)c1C,-5.4,-1.4,-8.6,18.0,-4.4,11430
Cc1oc(-c2ccccc2Cl)nc1CS(=O)CC(=O)NCc1ccco1 (stereo not drawn),-1.1,0.7,2.7,14.9,-4.2,4114
COc1ccc(-c2nc(CSCC(=O)NC3CC3)c(C)o2)cc1OC,-1.6,-0.7,2.3,1.9,9.8,5540
Cc1ccc(C(C)NC(=O)c2c(C)noc2C)cc1C (stereo not drawn),-2.0,-4.0,-1.9,-0.2,6.4,24941*
O=C1CC(N2C(=O)/C(=C/C=C/c3ccccc3)SC2=S)C(=O)N1c1ccccc1 (stereo not drawn),34.8*,64.2*,21.1,15.0,0.0,2114
O=C1c2ccccc2C(=O)C12Cc1ccccc1N1CCN(c3ccccc3)CC12 (stereo not drawn),-10.8,-0.4,-0.1,-7.7,5.5,4508
COc1ccc(/C=C/C(=O)OCC(=O)NC2CCCC(C)C2C)c(OC)c1 (stereo not drawn),3.2,0.3,-9.6,nt,6.2,2997
CCOc1ccc(C2C3=C(CCCC3=O)Nc3nc(C(F)(F)F)nn32)cc1OC (stereo not drawn),-4.9,0.7,-1.1,-7.5,3.1,2313
O=C1/C(=C/c2cccs2)NC(=S)N1C1CC1,-5.0,0.2,-8.8,30.1,0.2,2069
Cc1cc(C)c(S(=O)(=O)N2CCOCC2)cc1NS(=O)(=O)c1cc(OCC(N)=O)c(C)cc1Cl,-0.9,0.0,2.6,9.1,-3.7,4199
COc1ccc(N2CCN(C(=O)c3ccc4c(=O)n(CC5CCCO5)c(=O)[nH]c4c3)CC2)cc1 (stereo not drawn),-0.6,-1.6,6.9,47.7,1.7,3476
CCc1ccc(CCC(=O)Nc2nccs2)o1,1.8,1.3,3.8,-5.6,5.5,21884*
O=C(NNc1ccccc1[N+](=O)[O-])Nc1ccccc1,0.5,?,-0.7,21.8,7.0,20435*
O=C(CCl)N1c2ccccc2Oc2ccc3ccccc3c21,34.8*,30.8*,11.4,nt,-301.1,3811
Cc1c(C(=O)NC2=NCCS2)oc2ccccc12,-0.9,-1.3,-11.8,15.5,-11.2,21128*
NC(=O)CC(NC(=O)c1ccccc1)c1ccc(N2CCCCCC2)c([N+](=O)[O-])c1 (stereo not drawn),-1.3,-0.6,-9.6,8.9,6.0,4137
C[C@@H]1CN([C@@H](C)CO)C(=O)c2cc(C#Cc3cccc(F)c3)cnc2O[C@@H]1CN(C)CC1CCOCC1,-0.7,0.3,-4.1,nt,-4.2,3334
CSc1nc2ccc(Cl)cc2[nH]1,-9.0,5.1,8.8,-9.4,-3.5,20323*
C=CCNC(=O)COc1ccc(Br)cc1Cl,-10.1,3.7,6.2,-10.5,5.2,20768*
CN(C(=O)c1ccc2c(c1)CCN2S(C)(=O)=O)c1ccccc1,-1.7,-0.7,-1.9,1.4,-0.8,4371
N#C/C(=C\c1ccc([N+](=O)[O-])o1)c1nc2ccccc2[nH]1,nt,nt,nt,51.9*,-20.0,nt
